Screening results: PubChem BioAssay, National Center for Advancing Translational Sciences (NCATS)
In the library only some 18% were active in any assay of this set; here they are far more common.
IL1B secr inh: blocks inflammasome-driven IL-1 beta release. THP-1 LPS/ATP IL-1B secretion, AlphaLISA, 16 h; hits give low values. activity change, % at 57.5 µM. actives 4.7% (n = 360,000); in the data active means activity change below about -50%; inconclusive means mostly about -30% to -49%
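THP-1 cells pretreated 1 hr with compounds (up to 57.5 uM final), then stimulated with LPS (250 ng/mL final) plus ATP (1.25 mM final); secreted IL-1B measured by AlphaLISA after 16 hr, decreased signal indicating inhibition.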
DT40 TDP1 no CPT: qHTS for Inhibitors of human tyrosyl-DNA phosphodiesterase 1 (TDP1): qHTS in cells in absence of CPT. DT40 Tdp1-/- hTDP1 cells, no CPT, ATP luminescence, 48 h. actives 15% (n = 420,000). Potency, µM (top dose mostly 46.2 µM), inactives show top-dose activity change, negative = growth inhibition, hits mostly inhibitors; further: potency means the concentration at half of the fitted maximal effect; nearly all actives have a fitted effect of over 55% in size
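Readout: luminescence from CellTiter-Glo after 30 min in the dark at RT. Cells: DT40 Tdp1-/- with stable hTDP1, 400/well. Exposure: compounds alone, ≥48 hr, 37 °C.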
LDHA inh: inhibitors of human lactate dehydrogenase A; P00338; purified LDHA, NADH/diaphorase-resazurin fluorescence; hits give low values; activity change, % (values are at about 110 or 230 µM); actives 0.15% (n = 480,000); AID 1347041; in the data active means activity change below about -30%; inconclusive means mostly about -25% to -30%;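 further: plate controls were DMSO wells for no effect and wells without enzyme for full effect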
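Enzyme activity of human lactate dehydrogenase 5 (2 nM; 0.06 mM NADH, 0.2 mM pyruvate, 5 min, RT) is measured via a resazurin/diaphorase fluorescence readout of residual NADH.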
RORgamma inh: blocks mouse ROR gamma transcriptional activity. P51450. Drosophila S2 Gal4-RORgamma UAS-luciferase reporter, 20 h. Potency, µM (series often up to 53.6 µM), for the others: at the top dose activity change, negative = inhibition, most hits filed as inhibitors. actives 5.4% (n = 310,000); further: potency means the concentration at half of the fitted maximal effect; nearly all actives have a fitted effect of over 60% in size
Target sequence (P51450 whole entry, looked up, the tested form may be a part): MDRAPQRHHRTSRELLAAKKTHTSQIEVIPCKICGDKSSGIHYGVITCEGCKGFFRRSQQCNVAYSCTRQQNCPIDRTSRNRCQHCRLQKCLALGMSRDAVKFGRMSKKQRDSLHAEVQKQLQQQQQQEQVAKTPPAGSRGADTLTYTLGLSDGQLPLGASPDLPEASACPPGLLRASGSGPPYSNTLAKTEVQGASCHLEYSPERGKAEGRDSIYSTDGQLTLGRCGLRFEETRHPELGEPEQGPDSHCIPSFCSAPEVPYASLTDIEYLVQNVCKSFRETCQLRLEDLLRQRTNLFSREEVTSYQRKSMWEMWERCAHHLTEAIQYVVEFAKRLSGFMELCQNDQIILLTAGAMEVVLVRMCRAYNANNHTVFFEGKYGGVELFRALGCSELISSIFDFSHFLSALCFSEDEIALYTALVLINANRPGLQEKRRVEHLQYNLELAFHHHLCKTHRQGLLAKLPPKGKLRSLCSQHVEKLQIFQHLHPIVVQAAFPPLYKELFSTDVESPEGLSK
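ROR gamma transcriptional activity was tracked as Gal4-UAS luciferase output in stably transfected Drosophila Schneider cells, with compound added 1 hr before 700 uM copper sulfate induction and a 20 hr ambient-temperature incubation.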
VP16 counter: Gal4-VP16 reporter inhibition counter-screen. Potency, µM (highest dose often 53.6 µM), for the others: at the highest dose activity, negative = inhibition, most hits filed as inhibitors. actives 3.5% (n = 310,000). Drosophila S2 Gal4-VP16 UAS-luciferase, luminescence, 20 h;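 further: Gal4-VP16 expression switched on by copper sulfate through the metallothionein promoter; potency means the concentration at half of the fitted maximal effect; nearly all actives have a fitted effect of over 50% in size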
TDP1 cell CPT: DT40-hTDP1 cell growth loss with CPT; chicken DT40 Tdp1-/-;hTDP1 cells + 20 nM CPT, ATP luminescence, 48 h; Potency, µM (doses to about 46.2 µM), for inactives: top-dose activity change, negative = growth inhibition, hits mostly inhibitors; actives 12% (n = 420,000); further: potency means the concentration at half of the fitted maximal effect; nearly all actives have a fitted effect of over 55% in size
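Cell growth measured by CellTiter-Glo luminescence after a minimum 48 h, 37 C compound exposure with 20 nM CPT in Tdp1-knockout DT40 cells stably expressing hTDP1, seeded 400/well; qHTS titration format.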
Numbers without * were called inactive; i = inactive; ? = inconclusive; . = no result shown; [ ] = another dose, or the depositor's remark. Unless noted, the call rests on the fitted dose curve; in most records, active means well fitted curve in the direction sought with a large enough effect; inconclusive means small, poorly fitted or top-dose-only effect, or another doubt; inactive means no such curve, though single readings can be large; an effect the other way counts as inactive or inconclusive. Unless noted, on the % scale 0 is the no-effect control and ±100 the full control effect.

SMILES | IL1B secr inh | DT40 TDP1 no CPT | LDHA inh | RORgamma inh | VP16 counter | TDP1 cell CPT
CCOC(=O)c1c(-c2ccc(F)cc2)csc1/N=C/N(C)C | -87* | -9% | 2 | 6% | -15% | -13%
O=C(O)CCC(NC(=O)c1ccc(-c2ccc(Cl)cc2)s1)C(=O)O (configuration not stated) | . | . | -1 | . | . | .
O=C(CCC1CCCCC1)NCCN1C2=NC[C@H](Cc3ccc(O)cc3)N2C[C@H]1Cc1ccc(O)cc1 | -4 | ? | 0 | 20% | -9% | ?
CCCCCC(=O)NC(=S)Nc1ccc(Br)cc1C | 1 | -17% | -5 | 10µM* | ? | 0%
Cc1ccnc(NC(c2ccsc2)c2ccc3ccc(C)nc3c2O)c1 (configuration not stated) | -84* | ? | 7 | 5µM* | ? | 23%
COc1ccc(S(=O)(=O)Nc2ccc(CCc3nc4ccc(C)cc4[nH]3)cc2)cc1 | . | . | -6 | . | . | .
COc1ccc(C2=C(O)C(=O)N(Cc3ccccn3)C2c2ccccc2F)cc1 (configuration not stated) | . | . | 2 | . | . | .
COc1ccc(C2=CC(c3cc(OC)c(OC)c(OC)c3)NC(=S)N2)cc1 (configuration not stated) | 6 | ? | 5 | 13µM* | ? | ?
O=c1nc2n(-c3ccc(Cl)c(Cl)c3)c3cc(Cl)ccc3cc-2c(=O)[nH]1 | . | . | -2 | . | . | .
CCN1C(=O)C(CC(=O)Nc2cccc(C(C)=O)c2)S/C1=N\c1ccccn1 (configuration not stated) | -3 | ? | -1 | ? | ? | ?
CCCC1=C(C(=O)OCC)C(c2c(C)nn(-c3ccccc3)c2Cl)C(C#N)=C(N)O1 (configuration not stated) | 8 | 21µM* | 1 | 12% | -5% | ?
COC(=O)C1=C(C)NC(=O)CC1c1cccc(Cl)c1Cl (configuration not stated) | 35 | ? | -1 | -25% | -2% | ?
FC(F)(F)c1cnc(N2CCc3sccc3C2)c(Cl)c1 | . | . | 4 | . | . | .
CC(=O)Nc1ccc(/C=C/c2nc(-c3ccccc3O)n[nH]2)cc1 | 2 | 29µM* | 2 | 1% | -5% | ?
Cc1cccc(C)c1NC(=O)CN1CCN(Cc2nc3ccccc3o2)CC1 | . | . | 14 | . | . | .
COc1ccc(CC(N)c2csc(NC(=O)c3ccccc3)n2)cc1 (configuration not stated) | ? | ? | -11 | . | . | ?
COc1cc(C)ccc1NC(=O)Cc1csc(NC(=O)Nc2ccccc2OC)n1 | 3 | 23µM* | 0 | . | . | 23µM*
COCCn1c(SCC(=O)Nc2cc(Cl)ccc2C)nc2ccsc2c1=O | . | . | 6 | . | . | .
CCOC(=O)c1c(C)[nH]c(N=Nc2ccc(C)cc2)c1C | -15 | -26% | 6 | ? | ? | ?
O=C(O)c1cc(N/N=C/c2c(O)ccc3ccccc23)ccc1Cl | 19 | 10% | 6 | 20% | -23% | -24%
CC1(C)CCc2cc(-c3ccnc(=S)[nH]3)ccc2O1 | 6 | ? | -12 | 1.8µM* | 3.2µM* | ?
O=C1[C@H]2CCC=C[C@H]2[C@H](c2cccc(Br)c2)N1Cc1ccccc1 | 14 | 13µM* | -3 | -27% | -3% | ?
COc1ccc(Nc2nc3c(S(=O)(=O)c4ccc(Br)cc4)nnn3c3ccsc23)c(OC)c1 | . | 21µM* | 1 | . | . | 16µM*
Cc1nc([N+](=O)[O-])c(Br)n1CC(=O)c1ccccc1 | ? | 8.2µM* | -1 | 4µM* | ? | 18µM*
COc1ccc(OCC(=O)NNC(=S)NC(=O)C2CCCCC2)cc1 | . | . | . | 14µM* | -11% | .
SMILES | IL1B secr inh | DT40 TDP1 no CPT | LDHA inh | RORgamma inh | VP16 counter | TDP1 cell CPT
COC(=O)c1ccccc1NC(=S)NC(=O)COc1ccccc1 | 23 | ? | 0 | 5.6µM* | 11µM* | -18%
N#C/C(=C\C=C\c1ccccc1)c1nc(-c2ccc(Cl)cc2)cs1 | 11 | ? | -1 | -1% | -2% | -19%
Cc1ccc2c(c1)N(C(=O)Nc1ccc(Br)cc1F)CC(C)O2 (configuration not stated) | . | . | 5 | . | . | .
COc1ccc(C(=O)Nc2cccc3cccnc23)cc1Cl | . | . | 1 | . | . | .
CC(C)Cn1c(-c2csc(C(C)C)c2)n[nH]c1=S | -8 | ? | -4 | 2µM* | -25%[10 µM] | ?
Cc1ccc(Cl)cc1NC(=O)Cn1c(=O)oc2cc(S(=O)(=O)N3CCCC3)ccc21 | . | 9.2µM* | -6 | . | . | 23µM*
O=C(Nc1ccc2c(c1)OCCO2)C(c1ccncc1)n1c(=O)c(-c2ccco2)nc2ccccc21 (configuration not stated) | -14 | ? | 8 | . | . | 10µM*
Cc1ccc(C(=O)NNC2=NCCC2)cc1 | 12 | -13% | -1 | 10µM* | 18µM* | -8%
CCCC(C(=O)NCc1ccccn1)c1ccccc1 (configuration not stated) | . | . | -8 | . | . | .
Cc1cc(Br)cn2c(Cc3cccc(F)c3)c(-c3ccc(F)cc3)nc12 | 18 | ? | 2 | . | . | ?
O=C(CCl)N(c1ccccc1)C1CCCCC1 | -101* | 2.9µM* | -7 | 0.71µM* | 3.5µM* | 2.6µM*
Cc1[nH]ccc(=O)c1OCC(=O)Nc1ccc(Cl)c(Cl)c1 | . | . | -5 | . | . | .
CCc1c(C)sc2c1c1nc(-c3ccccc3)nn1c(=O)n2CC(=O)N1CCCC1 | . | . | -1 | . | . | .
CC(C)NS(=O)(=O)c1cccc(C(=O)Nc2ccc(N3CCCCC3)c3ccncc23)c1 | . | . | 62 | . | . | .
Fc1ccc(CNC(=S)NCc2ccccc2)cc1 | -21 | -7% | -4 | 11µM* | ? | 8%
O=C(NCCCN1CCC(Cc2ccccc2)CC1)C1CC(=O)N(C2CCCCCC2)C1 (configuration not stated) | 0 | 26µM* | 0 | 4% | 8% | ?
COc1ccc2cc(C(=O)C3CCCN(C(=O)/C=C/c4ccccn4)C3)ccc2c1 (configuration not stated) | -13 | 21µM* | 7 | -34% | 5% | ?
Cc1ccc(C)c(NC(=O)C2CCCN(S(=O)(=O)c3c(C)nn(C)c3C)C2)c1 (configuration not stated) | 23 | 18µM* | -1 | 12% | 12% | ?
CC(C)(C)c1ccc(CC(=O)N2CCC2(C)C(=O)Nc2cccc3cccnc23)cc1 (configuration not stated) | -4 | 23µM* | 4 | . | . | ?
O=C(Nc1ccc(Cl)c(S(=O)(=O)N2CCOCC2)c1)c1ccc2c(c1)OCCO2 | -24 | ? | -2 | ? | 3% | ?
